These results are taken from PubChem BioAssay.

The source made the active and inactive calls.

The nature of assay [1]: small molecules captured by biotinylated probe aFSTL3 – biochemical, small-molecule microarray, fluorescence 635/667, stem cell growth factor project, primary screen (AID 1064).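 Note: measures binding of the biotinylated anti-FSTL3 antibody to printed compounds.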 The note with it: higher = more signal.
The nature of assay [2]: binders from COS7 lysate, DM2A8 probe, primary screen, torsin A project, cell lysate, small-molecule microarray, fluorescence 635/667 (AID 1065). The note with it: higher = more signal, COS7 lysate expressing mutant human TOR1A.
The nature of assay [3]: small molecules captured by biotinylated probe aFGF2 – biochemical, small-molecule microarray, fluorescence 635/667, stem cell growth factor project, primary screen (AID 1067).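 Note: measures binding of biotinylated aFGF2 protein to printed compounds on slides; z-score merges feature fluorescence and signal-to-noise across triplicate slides.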 The settings on record: higher = more signal.
The nature of assay [4]: small molecules captured by biotinylated probe aFGF10 – biochemical, small-molecule microarray, fluorescence 635/667, stem cell growth factor project, primary screen (AID 1071).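 Note: score merges 667 nm spot intensity and signal to noise from triplicate slides.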 The settings on record: higher = more signal.
Assay [5] has as its target Neurogenic locus notch homolog protein 2 (Homo sapiens) (UniProt Q04721). The assay can be described thus: small molecules binding Notch2 protein – biochemical, small-molecule microarray, 635 nm fluorescence, stem cell growth factors, primary screen (AID 1073). The settings on record: higher = more signal.
Assay [6] concerns the target Pro-neuregulin-1, membrane-bound isoform (Homo sapiens) (UniProt Q02297). In words: small molecules binding neuregulin-1 protein – biochemical, small-molecule microarray, fluorescence 635/667, psychiatric disease protein project, primary screen (AID 1075).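 Note: score combines 667 nm spot fluorescence with signal to noise.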 The settings on record: NRG1 binding, 635 nm fluorescence, higher = more signal.
Assay [7] deals with Neuregulin-1 EGF-like domain. In words: small molecules binding NRG1 EGF domain – biochemical, small-molecule microarray, 635 nm fluorescence, primary screen (AID 1081).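 Note: binding of the protein to compounds printed on small-molecule microarray slides.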 The note with it: higher = more signal.
The nature of assay [8]: FRG1 expression reporter modulators in myotubes – cell-based, C2C12 myotubes, firefly/Renilla luciferase, luminescence, FRG1 inhibition for FSHD, primary screen (AID 1084). The note with it: FRG1 promoter luciferase, higher = more signal, called active from +8 up or from −8 down.
A short description of assay [9]: small molecules captured by biotinylated probe aFST – biochemical, small-molecule microarray, fluorescence 635/667, stem cell growth factor project, primary screen (AID 1086).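 Note: score merges 667 nm fluorescence with signal-to-noise of each printed compound spot.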 The note with it: higher = more signal.
Assay [10] is described as follows: binders of probe aHhip on microarray, primary screen, stem cell growth factor project, biochemical, small-molecule microarray, fluorescence 635/667 (AID 1087).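 Note: score merges spot fluorescence at 667nm with spot signal to noise ratio.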 The settings on record: higher = more signal.
The test system of assay [11] is PRMT1 (protein arginine N-methyltransferase 1). In words: small molecules binding arginine methyltransferase PRMT1 – biochemical, small-molecule microarray, 635 nm fluorescence, primary screen (AID 1088).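 Note: binding of Prmt1 protein to compounds spotted on small-molecule microarray slides.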 The note with it: higher = more signal.
Assay [12] in a line: growth effects on S. cerevisiae YJM789 – YJM789 clinical isolate, OD600, 24 h, basal, primary screen (AID 1089).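 Note: growth of clinical yeast isolate S. cerevisiae YJM 789 seeded 1000 cells per well; test concentration not given here.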 The settings on record: higher = more signal, called active from +8 up or from −8 down.
A short description of assay [13]: S. pombe growth modifiers, basal conditions – strain 972, OD600, 24 h, no modulator, primary screen (AID 1090).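 Note: basal condition with compound alone and no growth modifier present; test concentration not given here.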 The note with it: S. pombe 972 growth, higher = more signal, called active from +8 up or from −8 down.
Assay [14] is described as follows: budding yeast growth modifiers under rapamycin – strain BY4716, OD600, 96 h, primary screen (AID 1091). Note: test concentration not given here. The note with it: S. cerevisiae BY4716 + rapamycin, higher = more signal, called active from +8 up or from −8 down.
Assay [15] deals with Torsin-1A-interacting protein 2 (Homo sapiens) (UniProt Q8NFQ8). The assay can be described thus: small molecules binding lysate-expressed LULL1 – cell lysate, human LULL1 lysate, 635/667 nm fluorescence, primary screen (AID 1092).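 Note: probe is lysate of COS7 cells overexpressing human LULL1; score merges per-feature 667 nm fluorescence with signal-to-noise.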 The note with it: small-molecule microarray, hLULL1 lysate binding, 635 nm fluorescence; higher = more signal.
Assay [16] is described as follows: optical density change of DRC41 E. coli – strain DRC41, OD650, 24 h, E. coli filamentation project, primary screen (AID 1093).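 Note: MC1000 strain lacking acrAB efflux and sulA so SOS filamentation is blocked; test concentration not given here.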 The note with it: E. coli DRC41 growth, higher = more signal, called active from +8 up or from −8 down.
Assay [17] is described as follows: probe aLefty2 binding to arrayed compounds – biochemical, biotinylated probe, 635/667 nm fluorescence, primary screen (AID 1094).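 Note: score merges spot fluorescence near 667 nm with spot signal-to-noise ratio.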 The note with it: small-molecule microarray, higher = more signal.
Assay [18] has as its system Noggin (protein binding on small-molecule microarray). The assay can be described thus: small molecules binding Noggin protein – biochemical, 635/667 nm fluorescence, primary screen (AID 1095).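 Note: score merges 667 nm feature fluorescence with signal to noise over triplicate slides.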 The note with it: 635 nm fluorescence, higher = more signal.
For assay [19], the target named is Neurogenic locus notch homolog protein 3 (Homo sapiens) (UniProt Q9UM47). The assay can be described thus: small molecules binding NOTCH3 protein – biochemical, 635/667 nm fluorescence, primary screen (AID 1096). The settings on record: small-molecule microarray, 635 nm fluorescence, higher = more signal.
Sequence of Neurogenic locus notch homolog protein 3 (Homo sapiens) (Q9UM47 whole entry, looked up): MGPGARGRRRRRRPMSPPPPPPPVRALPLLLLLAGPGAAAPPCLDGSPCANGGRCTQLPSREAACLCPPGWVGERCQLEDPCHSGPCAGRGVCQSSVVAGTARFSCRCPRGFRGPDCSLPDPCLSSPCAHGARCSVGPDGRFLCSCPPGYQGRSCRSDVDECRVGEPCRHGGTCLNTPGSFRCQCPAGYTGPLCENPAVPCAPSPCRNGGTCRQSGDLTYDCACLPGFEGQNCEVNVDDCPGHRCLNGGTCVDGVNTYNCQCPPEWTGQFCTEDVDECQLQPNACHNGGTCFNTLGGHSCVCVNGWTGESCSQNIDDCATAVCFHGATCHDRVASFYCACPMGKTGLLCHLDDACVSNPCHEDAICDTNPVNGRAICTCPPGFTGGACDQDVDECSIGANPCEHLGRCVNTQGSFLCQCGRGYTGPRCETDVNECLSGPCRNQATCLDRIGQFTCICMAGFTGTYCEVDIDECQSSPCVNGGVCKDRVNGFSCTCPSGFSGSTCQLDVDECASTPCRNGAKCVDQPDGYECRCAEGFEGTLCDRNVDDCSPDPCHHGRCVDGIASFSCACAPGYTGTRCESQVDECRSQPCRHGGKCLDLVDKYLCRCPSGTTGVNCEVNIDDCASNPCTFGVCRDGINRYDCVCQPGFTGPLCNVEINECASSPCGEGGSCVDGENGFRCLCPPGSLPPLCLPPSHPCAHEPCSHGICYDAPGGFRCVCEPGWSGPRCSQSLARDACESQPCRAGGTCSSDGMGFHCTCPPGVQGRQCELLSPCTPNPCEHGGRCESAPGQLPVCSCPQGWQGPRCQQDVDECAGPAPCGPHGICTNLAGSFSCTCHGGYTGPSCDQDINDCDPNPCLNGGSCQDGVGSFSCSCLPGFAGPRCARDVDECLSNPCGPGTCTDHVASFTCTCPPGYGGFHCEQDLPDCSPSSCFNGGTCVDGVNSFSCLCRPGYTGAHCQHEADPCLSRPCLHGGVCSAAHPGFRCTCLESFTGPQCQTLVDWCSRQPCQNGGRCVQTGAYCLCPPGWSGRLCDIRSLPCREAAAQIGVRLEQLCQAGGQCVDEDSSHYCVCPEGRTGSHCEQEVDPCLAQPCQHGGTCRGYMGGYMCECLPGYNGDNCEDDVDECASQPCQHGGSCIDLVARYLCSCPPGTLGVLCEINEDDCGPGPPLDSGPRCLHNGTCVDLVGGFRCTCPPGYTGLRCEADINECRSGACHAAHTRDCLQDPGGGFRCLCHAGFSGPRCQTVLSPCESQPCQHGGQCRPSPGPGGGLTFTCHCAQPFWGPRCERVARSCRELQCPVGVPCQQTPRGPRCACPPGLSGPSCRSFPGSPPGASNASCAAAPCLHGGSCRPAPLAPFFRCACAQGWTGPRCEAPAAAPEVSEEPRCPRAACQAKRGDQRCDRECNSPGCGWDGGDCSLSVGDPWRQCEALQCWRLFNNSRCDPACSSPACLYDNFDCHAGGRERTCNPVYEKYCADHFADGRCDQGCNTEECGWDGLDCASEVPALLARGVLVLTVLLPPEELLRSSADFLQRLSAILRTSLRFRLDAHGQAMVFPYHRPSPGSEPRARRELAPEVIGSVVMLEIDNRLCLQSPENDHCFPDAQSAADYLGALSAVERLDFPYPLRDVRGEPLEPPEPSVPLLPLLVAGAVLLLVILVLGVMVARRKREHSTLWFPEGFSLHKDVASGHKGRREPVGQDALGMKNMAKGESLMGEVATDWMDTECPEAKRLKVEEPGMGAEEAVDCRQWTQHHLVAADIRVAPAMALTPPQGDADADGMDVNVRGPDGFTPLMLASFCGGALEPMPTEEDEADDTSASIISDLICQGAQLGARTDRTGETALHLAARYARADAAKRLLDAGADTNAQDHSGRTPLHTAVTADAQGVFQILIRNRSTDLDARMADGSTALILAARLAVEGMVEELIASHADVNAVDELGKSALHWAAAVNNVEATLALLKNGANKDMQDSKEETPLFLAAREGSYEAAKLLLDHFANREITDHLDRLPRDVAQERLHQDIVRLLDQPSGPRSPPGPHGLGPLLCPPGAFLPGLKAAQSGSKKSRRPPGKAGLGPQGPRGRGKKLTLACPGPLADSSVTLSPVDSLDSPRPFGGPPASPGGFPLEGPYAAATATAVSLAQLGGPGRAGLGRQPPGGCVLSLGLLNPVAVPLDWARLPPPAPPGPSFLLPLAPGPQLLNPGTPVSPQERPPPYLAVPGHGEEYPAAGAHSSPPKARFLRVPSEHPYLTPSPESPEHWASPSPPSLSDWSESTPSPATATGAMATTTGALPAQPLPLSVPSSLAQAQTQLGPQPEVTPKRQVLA
Assay [20] can be described thus: probe aEGFR binding to arrayed compounds – biochemical, biotinylated probe, 635/667 nm fluorescence, primary screen (AID 1097).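 Note: probe is a biotinylated anti-EGFR antibody binding compounds printed on slides; score combines fluorescence near 667 nm and signal to noise of each spot.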 The settings on record: small-molecule microarray, higher = more signal.

Sequence of Neurogenic locus notch homolog protein 2 (Homo sapiens) (Q04721 whole entry, looked up, canonical isoform): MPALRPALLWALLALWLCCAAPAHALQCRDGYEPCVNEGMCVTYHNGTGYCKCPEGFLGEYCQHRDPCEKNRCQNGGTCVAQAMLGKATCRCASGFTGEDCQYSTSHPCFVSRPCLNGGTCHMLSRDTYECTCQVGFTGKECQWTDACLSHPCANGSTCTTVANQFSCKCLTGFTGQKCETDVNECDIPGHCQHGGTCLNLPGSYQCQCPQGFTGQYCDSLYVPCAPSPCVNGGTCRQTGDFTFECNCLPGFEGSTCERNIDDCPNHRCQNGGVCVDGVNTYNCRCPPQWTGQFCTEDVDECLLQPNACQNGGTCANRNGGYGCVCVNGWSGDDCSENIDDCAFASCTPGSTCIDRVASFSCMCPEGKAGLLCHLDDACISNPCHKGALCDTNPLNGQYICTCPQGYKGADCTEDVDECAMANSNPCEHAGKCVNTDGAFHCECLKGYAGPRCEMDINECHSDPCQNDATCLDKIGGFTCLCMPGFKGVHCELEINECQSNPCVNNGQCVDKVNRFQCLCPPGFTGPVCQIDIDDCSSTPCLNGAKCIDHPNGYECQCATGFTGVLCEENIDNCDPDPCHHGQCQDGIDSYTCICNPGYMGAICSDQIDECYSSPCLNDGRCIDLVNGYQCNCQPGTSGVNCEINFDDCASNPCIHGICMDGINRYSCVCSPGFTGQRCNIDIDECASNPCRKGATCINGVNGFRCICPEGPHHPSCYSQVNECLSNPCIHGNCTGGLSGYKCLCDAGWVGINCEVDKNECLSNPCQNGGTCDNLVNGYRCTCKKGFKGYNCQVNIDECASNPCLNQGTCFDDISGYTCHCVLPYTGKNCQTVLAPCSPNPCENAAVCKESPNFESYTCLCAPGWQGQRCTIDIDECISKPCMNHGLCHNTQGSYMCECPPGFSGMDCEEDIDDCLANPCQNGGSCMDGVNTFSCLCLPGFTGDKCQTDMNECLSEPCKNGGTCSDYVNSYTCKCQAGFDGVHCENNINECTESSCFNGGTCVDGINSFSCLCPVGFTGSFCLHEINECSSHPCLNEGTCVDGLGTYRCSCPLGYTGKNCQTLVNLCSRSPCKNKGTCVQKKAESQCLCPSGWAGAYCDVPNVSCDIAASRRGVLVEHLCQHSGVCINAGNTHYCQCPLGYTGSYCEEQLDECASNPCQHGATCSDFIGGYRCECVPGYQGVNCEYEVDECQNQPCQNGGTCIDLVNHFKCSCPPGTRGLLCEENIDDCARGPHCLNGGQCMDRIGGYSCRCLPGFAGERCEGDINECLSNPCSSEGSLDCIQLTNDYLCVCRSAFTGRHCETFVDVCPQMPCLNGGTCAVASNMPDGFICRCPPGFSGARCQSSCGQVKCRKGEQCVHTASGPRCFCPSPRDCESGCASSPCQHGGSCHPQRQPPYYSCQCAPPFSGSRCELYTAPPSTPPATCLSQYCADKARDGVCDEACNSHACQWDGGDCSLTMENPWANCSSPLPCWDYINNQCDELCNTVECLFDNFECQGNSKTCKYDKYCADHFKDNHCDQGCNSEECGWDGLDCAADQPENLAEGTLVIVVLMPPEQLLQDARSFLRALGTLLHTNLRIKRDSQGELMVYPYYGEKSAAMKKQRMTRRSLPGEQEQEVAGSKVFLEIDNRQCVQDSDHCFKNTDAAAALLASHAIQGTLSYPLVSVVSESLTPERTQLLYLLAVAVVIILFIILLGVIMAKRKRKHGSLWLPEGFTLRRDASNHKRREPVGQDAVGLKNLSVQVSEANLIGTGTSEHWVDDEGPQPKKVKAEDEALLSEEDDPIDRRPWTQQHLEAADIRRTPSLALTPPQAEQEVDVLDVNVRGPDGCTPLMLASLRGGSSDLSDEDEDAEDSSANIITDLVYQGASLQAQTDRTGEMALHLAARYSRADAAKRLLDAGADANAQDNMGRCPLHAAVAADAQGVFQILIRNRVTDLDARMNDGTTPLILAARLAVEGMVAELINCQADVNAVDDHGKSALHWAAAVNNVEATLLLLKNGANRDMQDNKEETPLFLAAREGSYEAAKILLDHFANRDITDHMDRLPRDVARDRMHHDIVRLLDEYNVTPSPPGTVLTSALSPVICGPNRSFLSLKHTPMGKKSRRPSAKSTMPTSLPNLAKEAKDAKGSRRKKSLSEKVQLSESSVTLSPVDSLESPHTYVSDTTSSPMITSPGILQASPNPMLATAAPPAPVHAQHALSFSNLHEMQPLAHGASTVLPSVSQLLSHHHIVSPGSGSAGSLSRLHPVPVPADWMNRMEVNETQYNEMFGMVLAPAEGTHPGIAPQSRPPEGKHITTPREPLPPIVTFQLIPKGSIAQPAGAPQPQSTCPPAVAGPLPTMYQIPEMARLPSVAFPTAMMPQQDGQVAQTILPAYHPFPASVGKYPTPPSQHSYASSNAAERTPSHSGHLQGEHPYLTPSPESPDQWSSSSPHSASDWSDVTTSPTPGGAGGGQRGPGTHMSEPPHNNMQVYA

Take `C=CCC(OC(C)=O)[C@@H]1[C@@H](N(Cc2cc3ccccc3o2)C(=O)Cc2ccc(F)cc2)c2cc(OCCCO)ccc2N1C(=O)c1ccc2ccccc2n1` (stereo not given in full): the composite z-score is -0.0583 in assay [1]; 0.337 in assay [2]; -0.0695 in assay [3]; 0.0991 in [4]; -0.0518 in assay [5]; -0.137 in assay [6]. The composite z-score was -0.275 in assay [7]; 0.0407 in [9]; 0.0881 in assay [10]; -0.22 in assay [11]; -0.136 in assay [15]; 0.055 in assay [17]. Moreover, the values for the composite z-score in assay [18], in assay [19] and in [20] were -0.145, -0.814 and -0.0573, respectively. Besides, the z-score in assay [8] is -0.591 (inactive); in assay [12], -0.271 (inactive); in assay [13], -0.448 (inactive); in assay [14] it was -0.258 (inactive); in assay [16], -0.494 (inactive).

`C=C[C@@H](C)[C@H](OC(=O)Nc1ccc(SC)cc1)c1ccc(OCCO)cc1`: the composite z-score was 0.342 in [1]; -0.272 in assay [2]; -0.215 in assay [3]; -0.542 in [4]; -0.713 in assay [5]; 1.8 in [6]. The composite z-score was 1.22 in [7]; -0.375 in [9]; -0.0538 in [10]; -0.0446 in assay [11]; 0.721 in assay [15]; -0.136 in [17]. The composite z-score was 0.362 in [18], 0.405 in assay [19] and -0.105 in assay [20]. Further, the z-score in [8] was 6.28 (inactive); in assay [12], 0.103 (inactive); in assay [13], -1.02 (inactive); in assay [14] it was -0.32 (inactive); in [16], 1.18 (inactive).

For the molecule `CCCC[C@@H]1C[C@H]1[C@@H](NC(=O)c1cccnc1)c1ccc(-c2ccccc2)cc1`, the composite z-score was 0.684 in assay [1]; -0.242 in assay [2]; -0.124 in [3]; -0.522 in assay [4]; -1.71 in assay [5]; -0.401 in assay [6]. Moreover, the composite z-score in assay [7] was -0.655; in [9] it was -1.23; in assay [10] it was -0.0074; in assay [11], -0.537; in assay [15], -0.795; in assay [17] it was 0.009. Further, the values for the composite z-score in assay [18], in [19] and in assay [20] were 1.01, -0.476 and -0.345, respectively. The z-score in [8] was -0.781 (inactive); in [12], -1.27 (inactive); in assay [13], -15.7 (active); in assay [14], -2.6 (inactive); in [16], -0.919 (inactive).

Turning to `CC(C)(C)OC(=O)CC[C@@]1(C(=O)O)N=C(c2ccc(OCCCO)cc2)O[C@@H]1c1ccccc1`, the composite z-score in [1] was 0.308; in assay [2], -0.648; in assay [3], -0.0459; in assay [4], 0.13; in assay [5], 0.347; in assay [6], 1.96. Moreover, the composite z-score amounted to 1.53 in assay [7]; 0.398 in [9]; 0.24 in assay [10]; 0.618 in assay [11]; 3.55 in assay [15]; 0.021 in assay [17]. The composite z-score is -0.423 in [18], 0.183 in [19] and -0.0884 in [20]. Further, the z-score in [8] was 0.853 (inactive); in assay [12], 0.586 (inactive); in assay [13], 1.24 (inactive); in [14], 0.519 (inactive); in assay [16], 0.0219 (inactive).

Consider `C=CCOC(=O)[C@@H]1[C@H]2C(=O)O[C@H](c3ccccc3)[C@H](c3ccccc3)N2[C@H](c2ccc(OCCOC(=O)[C@H]3C[C@H]4C(=O)N[C@@H](CCCC[N+](C)(C)C)C(=O)N4[C@H]3c3ccc(O)cc3)cc2)[C@@]12C(=O)Nc1ccc(I)cc12`, for which the composite z-score is -0.42 in assay [1]; 1.1 in assay [2]; -0.0569 in [3]; 0.528 in [4]; 1.18 in assay [5]; 1.31 in assay [6]. The composite z-score in assay [7] is 1.37; in [9], 0.208; in assay [10] it was -0.138; in assay [11], 1.53; in assay [15], 2.64; in [17], -0.126. Also, the composite z-score in [18] is 1.94; in [19], 1.05; in assay [20], -0.027. For the same molecule, the z-score in assay [8] is 0.369 (inactive); in [12], 1.86 (inactive); in [13] it was 1.49 (inactive); in assay [14], 4.28 (inactive); in [16] it was -0.0021 (inactive).
